Results on 89 molecules are retold here after PubChem BioAssay AID485346 (Sanford-Burnham Center for Chemical Genomics, 2010).

The structures appear in SMILES notation. Out of some 330,000 compounds screened, about 10,000 (3%) were called active.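 The calls were made as follows: active = inhibition of at least 50% at 8 µM in the primary screen; inactive = the rest.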 The list comes from a sample in which actives are over-represented; it also holds similar structures and randomly drawn compounds.

Chain of Protein Mdm4 (Homo sapiens) + E3 ubiquitin-protein ligase Mdm2 (Homo sapiens) (O15151 whole entry, looked up): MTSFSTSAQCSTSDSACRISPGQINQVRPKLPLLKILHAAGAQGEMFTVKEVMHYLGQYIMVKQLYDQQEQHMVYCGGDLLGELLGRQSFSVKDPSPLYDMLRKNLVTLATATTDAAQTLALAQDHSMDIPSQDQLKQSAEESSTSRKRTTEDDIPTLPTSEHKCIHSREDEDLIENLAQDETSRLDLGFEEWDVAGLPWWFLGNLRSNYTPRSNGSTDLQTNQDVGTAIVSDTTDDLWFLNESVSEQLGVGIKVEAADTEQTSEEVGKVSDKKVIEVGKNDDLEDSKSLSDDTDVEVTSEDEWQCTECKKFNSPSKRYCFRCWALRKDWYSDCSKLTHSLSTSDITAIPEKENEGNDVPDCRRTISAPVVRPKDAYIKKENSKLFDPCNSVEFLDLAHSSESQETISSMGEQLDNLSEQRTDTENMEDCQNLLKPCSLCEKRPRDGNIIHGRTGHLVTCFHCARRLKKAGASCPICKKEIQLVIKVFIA
Chain of Protein Mdm4 (Homo sapiens) + E3 ubiquitin-protein ligase Mdm2 (Homo sapiens) (Q00987 whole entry, looked up): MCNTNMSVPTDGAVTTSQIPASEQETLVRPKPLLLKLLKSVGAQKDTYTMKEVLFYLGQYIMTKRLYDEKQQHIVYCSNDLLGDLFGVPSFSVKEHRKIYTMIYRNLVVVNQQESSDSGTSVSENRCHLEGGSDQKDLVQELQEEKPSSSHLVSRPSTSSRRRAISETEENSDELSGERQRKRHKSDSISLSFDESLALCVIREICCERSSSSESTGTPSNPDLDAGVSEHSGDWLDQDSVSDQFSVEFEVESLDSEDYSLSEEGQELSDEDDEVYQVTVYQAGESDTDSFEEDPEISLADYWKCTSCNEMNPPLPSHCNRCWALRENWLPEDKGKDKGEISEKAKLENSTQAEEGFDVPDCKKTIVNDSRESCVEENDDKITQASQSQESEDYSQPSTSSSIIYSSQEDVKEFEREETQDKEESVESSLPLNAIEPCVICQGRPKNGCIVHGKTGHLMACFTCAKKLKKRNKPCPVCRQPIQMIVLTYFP

The test concerns the target Protein Mdm4 (Homo sapiens) + E3 ubiquitin-protein ligase Mdm2 (Homo sapiens) (UniProt O15151+Q00987). The test can be described thus: disruptors of Mdm2/MdmX RING complex – cell-based, luminescence, split luciferase, SaOS-2, uHTS, primary screen (AID 485346). To be noted: SaOS-2 split-luciferase Mdm2/MdmX complementation, at 8 µM, stronger effect = higher value.
For orientation: inhibition means the change of the read-out against control, counted positive when it falls. `Cc1cc(C)cc(NC(=S)NCc2ccc(F)cc2)c1`: the inhibition is -4.57% (inactive).
The same measure for `CCC(C)NC(=O)c1cc(Cl)ccc1OC` (centres undefined): 2.55% (inactive); for `COC(=O)Cn1c(=NC(=O)c2cc(OC)c(OC)c(OC)c2)sc2cc(OC)ccc21`: 34.7% (inactive).
As to `COc1ccc(C2C(C(C)=O)=C(O)C(=O)N2CCc2c[nH]c3ccccc23)cc1` (centres undefined), the inhibition is -16.3% (inactive).
The same measure for `COc1ccccc1NS(=O)(=O)c1ccc(C(=O)N2CCN(c3ccccc3O)CC2)cc1`: 19.3% (inactive).
As for `CCCCN1C(=O)/C(=C2/C=CC=CN2C)SC1=S`, the inhibition was -6.03% (inactive).
For `COc1cc(N2C(=O)CC3(CCCC3)CC2=O)cc(OC)c1OC`, the inhibition was 20% (inactive).
Take `Cc1ccc(Nc2nc(N3CCOCC3)nc(N3CCOCC3)n2)cc1Cl`: the inhibition is 48.2% (inactive).
As to `N=c1c2c(-c3ccccc3)c(-c3ccccc3)n(Cc3ccccc3)c2ncn1CCCO`, the inhibition was 57.2% (active).
As to `CCOC(=O)C(C)n1nc(-c2ccccc2)c2ccccc2c1=O` (centres undefined), the inhibition was 7.24% (inactive).
In the case of `COc1ccc(C(O)(C2CCCCC2)C(CN2CCCC2)c2ccccc2)cc1` (centres undefined), the inhibition is 33.8% (inactive).
In the case of `COc1cc(Cl)cc(C2NC(=O)NC(C)=C2C(=O)NCc2ccccc2)c1O` (centres undefined), the inhibition is -8.24% (inactive).
For the molecule `CCOc1ccc(C2c3[nH]c4ccccc4c3CCN2Cc2cccn2-c2ncccn2)cc1` (centres undefined), the inhibition is 76.2% (active).
For the molecule `O=S(=O)(Nc1cccc(-c2ccc(N3CCOCC3)nn2)c1)c1ccc(Cl)c(Cl)c1`, the inhibition was -21.1% (inactive).
To `CC(C)(c1ccccc1)c1ccc(OCCN)cc1` belongs 29.2% (inactive); to `CC(C)(C)OC(=O)NNc1c2ccccc2nc2ccccc12`, 95.7% (active).
Consider `CCN(CCCNC(=O)C1CCN(S(=O)(=O)c2cnc[nH]2)CC1)c1ccccc1`, for which the inhibition is 37.3% (inactive).
As for `CCCCC(c1nnnn1CS(=O)(=O)c1ccc(C)cc1)N1CCC(C(N)=O)CC1` (centres undefined), the inhibition was 20% (inactive).
To `Cc1ccc(NC(=S)NC(=O)c2ccc(-c3ccccc3)cc2)cc1` belongs 12.8% (inactive); to `COc1cccc(NC(=O)N2CCC(NC(=O)C(Cc3cccc(C)c3)NC(C)=O)CC2)c1` (centres undefined), 2.34% (inactive).
Turning to `O=C(CN1CCCSc2ccccc21)N1CCN(S(=O)(=O)c2ccccc2)CC1`, the inhibition is -4.66% (inactive).
To `Cc1ccc(-n2cnc3ncnc(-c4ccccc4)c32)cc1` belongs 6.32% (inactive).
In the case of `CCOC(=O)C1=C(NC(=S)NC(=O)c2ccccc2)c2ccccc2CC1(C)C`, the inhibition was 51.4% (active).
The same measure for `O=C(CC1SC(N2CCCC2)=NC1=O)Nc1ccc(C(=O)NCCc2ccc(F)cc2)cc1` (centres undefined): 33.7% (inactive).
For `CC(C(=O)O)N1C(=O)c2cccc3cccc1c23` (centres undefined), the inhibition was 14.4% (inactive).
Consider `Cc1ccccc1C(OCCN(C)C)C1CCCCC1` (centres undefined), for which the inhibition is 25.8% (inactive).
`O=C(COC(=O)Cc1ccccc1F)NCCc1ccccc1`: the inhibition is 6.62% (inactive).
In the case of `Cc1ccccc1C(CC(=O)c1cccs1)C(C#N)C#N` (centres undefined), the inhibition was 75.4% (active).
`O=C(CN1C(=O)/C(=C\c2ccccc2F)SC1=S)Nc1nc2ccccc2s1`: the inhibition was -22.4% (inactive).
Regarding `C=C(C)COc1ccc(-c2n[nH]c(C)c2-c2ccccc2OC)c(O)c1`, the inhibition is 53.6% (active).
Regarding `CCOc1ccc(-n2c(O)c(/C=N/Nc3nc(C)cc(C)n3)c3ccccc3c2=O)cc1`, the inhibition was 65.3% (active).
For `O=C(CNC(=O)C12CC3CC(CC(C3)C1)C2)OCC(=O)N1CCCCC1`, the inhibition was 19.2% (inactive).
As for `CCOc1ccccc1N1CCN(C(=O)COc2ccc3c(C)cc(=O)oc3c2)CC1`, the inhibition was 18.6% (inactive).
To `Cc1ccccc1OCC(=O)Nc1ccc(S(=O)(=O)N2CCOCC2)cc1` belongs -21.2% (inactive).
With `COc1ccc(C)c(Cn2c(-c3nonc3N)nc3ccccc32)c1`, the inhibition was 45.6% (inactive).
As for `CN(C)CCn1c2c(c(SCC(=O)Nc3ccccc3C(F)(F)F)nc1=O)CCCC2`, the inhibition is 18.8% (inactive).
With `CCC1CCC2(CC1)NC(=O)N(CC(=O)Nc1ccc(OC)cc1)C2=O` (centres undefined), the inhibition is 18.6% (inactive).
With `Cc1ccc(-c2nn(C(C)(C)C)c3ncnc(N)c23)cc1`, the inhibition is 79% (active).
The same measure for `COC(=O)CSC1=C(C#N)C(c2ccccc2OC)C(C(=O)OC)C(=O)N1` (centres undefined): 15.2% (inactive).
For the molecule `Cc1cc(C(=O)N/N=C\C(Br)=C\c2ccccc2)c(C)o1`, the inhibition is -18.5% (inactive).
`CC(C)(C)NC(=O)NC(=O)CN1CCC(Cc2ccccc2)CC1`: the inhibition was 12% (inactive).
As to `COc1ccc(NC(=O)CN(C)C(=O)/C=C/c2cn(Cc3ccccc3)nc2-c2cccnc2)cc1`, the inhibition is 9.31% (inactive).
Take `COc1cc(C#Cc2ccc3cc(CCCO)oc(=O)c3c2)cc(OC)c1`: the inhibition was 38.9% (inactive).
As for `Cc1cccc(Nc2nc(NCCO)nc(N3CCCC3)n2)c1`, the inhibition was -22.4% (inactive).
Turning to `Nc1ccc(C(=O)N2CCN(S(=O)(=O)c3ccc(Cl)cc3)CC2)cc1[N+](=O)[O-]`, the inhibition is 18.3% (inactive).
With `O=S(=O)(Nc1cccc(Oc2ccc(Cl)cc2)n1)c1ccc(F)cc1`, the inhibition is 14.1% (inactive).
Consider `COc1ccc(-c2cc(C(=O)NCCCN3CCCC3=O)c3ccccc3n2)cc1OC`, for which the inhibition is 8.93% (inactive).
To `CCOC(=O)/C(=N\Nc1ccccc1[N+](=O)[O-])c1csc(Nc2ccccc2)n1` belongs 23.4% (inactive).
In the case of `O=[N+]([O-])c1ccccc1/C=C/CN1CCCC(CO)C1` (centres undefined), the inhibition is 3.12% (inactive).
In the case of `Fc1ccc(CNc2nc3ccccc3n3nnnc23)cc1`, the inhibition is 54% (active).
To `C/C(=N\NC(=O)c1cc(-c2ccc(O)cc2)nc2ccccc12)c1cccnc1` belongs -9.48% (inactive); to `Cc1ccc2c(c1)N(CCCC(=O)NCc1cccnc1)C(=O)CO2`, 5.4% (inactive).
Take `Cc1noc(C)c1-c1ccc2ncnc(NC(C)c3ccco3)c2c1` (centres undefined): the inhibition was 83.9% (active).
For the molecule `COc1ccc(CN(C)C(=O)c2cc(-c3ccc(C)cc3C)nc3ccccc23)c(OC)c1OC`, the inhibition was 68.6% (active).
In the case of `NC(=O)c1nsc(C(=O)N(CC(=O)NCc2ccc(F)cc2)Cc2ccco2)c1N`, the inhibition was 9.54% (inactive).
As for `COc1ccccc1C(=O)COC(=O)CSCC(=O)Nc1cc(C)on1`, the inhibition was 9.62% (inactive).
`Cc1ccc2nc(-c3ccccn3)cc(C(=O)Nc3ccc4c(c3)OCO4)c2c1`: the inhibition is 28.8% (inactive).
To `COc1ccc(CC(=O)N/N=C(\C)c2ccccn2)cc1` belongs 56.7% (active); to `Cc1ccc2nc(-c3ccncc3)cc(C(=O)Nc3ccc(OC(F)F)cc3)c2c1`, 37.3% (inactive).
To `Brc1ccc(C2CC(c3ccccc3)=Nc3ccccc3N2)cc1` (centres undefined) belongs -130% (inactive); to `O=C(N/N=C/c1cccc(O)c1)c1cc2c(ccc3ccccc32)o1`, -1.11% (inactive).
As to `Cc1[nH]c(C)c(S(=O)(=O)N2CCN(c3cccc(C(F)(F)F)c3)CC2)c1C(=O)N1CCCCC1`, the inhibition was 76.3% (active).
For `O=C(NNC(=O)c1cc(-c2ccccc2Cl)nc2ccccc12)c1csc(N2CCOCC2)n1`, the inhibition is -34.1% (inactive).
`O=C(COC(=O)C1(c2ccc(F)cc2)CCCC1)N1CCNC1=O`: the inhibition was 1.73% (inactive).
`Cc1ccc(S(=O)(=O)N(Cc2ccccc2)c2ccccn2)cc1[N+](=O)[O-]`: the inhibition was 23.2% (inactive).
As to `Cc1c(NC(=O)CSc2nnnn2-c2ccc(C(=O)O)cc2)c(=O)n(-c2ccccc2)n1C`, the inhibition was 11% (inactive).
As to `N#Cc1ccc(C(=O)Nc2cccc3cccnc23)c(F)c1`, the inhibition was 56.2% (active).
As to `CCN(CC(=O)NCc1ccc(F)cc1)S(=O)(=O)c1ccc(Cl)s1`, the inhibition was -3.24% (inactive).
Take `COc1ccccc1C1C2=C(COC2=O)Nc2cc3c(cc21)OCO3` (centres undefined): the inhibition is 64.9% (active).
On to `O=c1oc2ccccc2c(CNc2ccccc2)c1[N+](=O)[O-]`, for which the inhibition is 7.52% (inactive).
`COC(=O)C1CCN(C(=O)NC2CC(=O)N(c3ccc4c(c3)OCCO4)C2)CC1` (centres undefined): the inhibition is -29.9% (inactive).
Take `CCCCC(=O)N1CC2(C)CN(C(=O)CCCC)CC(C)(C1)C2=O`: the inhibition is -4.56% (inactive).
In the case of `COc1ccccc1CNC(=O)COC(=O)c1cccs1`, the inhibition was -8.99% (inactive).
The same measure for `CC(C)C(=O)Nc1ccc2oc(=O)ccc2c1`: 3.99% (inactive); for `CN(C)CCCn1c(=O)n(Cc2ccccc2)c(=O)c2c3c(sc21)CCCCC3`: 61.8% (active).
`C=C(C)C(=O)O[C@H]1C/C(C)=C\C(=O)/C=C(\C)[C@H](O)[C@@H]2OC(=O)C(=C)[C@@H]21`: the inhibition is 95.4% (active).
Turning to `Nc1ccc(C(=O)Nc2ccccc2N)cc1`, the inhibition was 54.8% (active).
Turning to `CCOC(=O)CC1C(=O)NCCN1c1nc2c(C)cccn2c(=O)c1/C=C1\SC(=S)N(C(C)CC)C1=O` (centres undefined), the inhibition is 59% (active).
In the case of `CNC[C@@H]1Oc2c(NS(C)(=O)=O)cccc2C(=O)N([C@@H](C)CO)C[C@H]1C`, the inhibition is -13.4% (inactive).
On to `N#CC1(NC(=O)COC(=O)CSc2ccc(F)cc2)CCCCC1`, for which the inhibition is 6.22% (inactive).
On to `CCOc1cc(NC(=S)NCCCN(C)C)c(OCC)cc1NC(=O)C1CC1`, for which the inhibition was 3.9% (inactive).
For the molecule `COC(=O)c1cc(OCC(=O)NC2CCCc3ccccc32)cc(C(=O)OC)c1` (centres undefined), the inhibition was 1.41% (inactive).
Turning to `CNC(=S)N/N=C/c1cn(Cc2ccc(C)cc2)c2ccccc12`, the inhibition is 42.2% (inactive).
To `O=C(N/N=C/c1ccc(Cl)cc1)c1nc2ccc([N+](=O)[O-])cc2c(=O)[nH]1` belongs 6.69% (inactive); to `OCC1(CCOc2ccccc2)CCN(Cc2cn[nH]c2-c2ccccc2)CC1`, 12.6% (inactive).
Take `Cn1c(N)cc(-c2ccc(F)cc2)c(C#N)c1=O`: the inhibition was 14% (inactive).
Turning to `CC[C@H]1CN2CCc3cc(OC)c(OC)cc3[C@@H]2C[C@@H]1C[C@H]1NCCc2cc(OC)c(OC)cc21`, the inhibition is 91.7% (active).
Turning to `COc1cccc(NC(=O)CSc2nnc(C3CCCCC3)n2N)c1`, the inhibition is 18.3% (inactive).
In the case of `COc1ccccc1C(=O)NCC(=O)NCCSc1ccc(Br)cc1`, the inhibition was 12.7% (inactive).
